# Compound activity deposited in PubChem by National Center for Advancing Translational Sciences (NCATS).
# KB-V1 cytotox: kills drug-selected multidrug resistant KB-V1 cells; 400,000 tested, 3.4% active; Potency, µM (series often up to 46.1 µM), actives largely listed as cytotoxic; AID 1347076; KB-V1 MDR cells viability, CellTiter-Glo, 72 h; further: on the % scale 0 is the no-effect control and ±100 the full control effect; nearly all actives have a fitted effect of over 60% in size
#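 Cells of the MDR subline KB-V1 are plated, dosed with compound at multiple concentrations, and incubated 72 h at 37 degrees C; CellTiter-Glo is then added and luminescence read after 10 min.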
# SW480 rerep: induces DNA re-replication in SW480 colon adenocarcinoma cells; SW480 DNA re-replication, Hoechst DNA content imaging, 48 h; Potency, µM (titrated, usually from 46.1 µM), for the others: at the top dose re-replication activation, hits mostly activators; 340,000 tested, 1.8% active; AID 624297; further: % of control where 0% means no effect; nearly all actives have a fitted effect of over 55% in size
#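 Per well, 250 cells were exposed to pinned compound for 48 hr. Nuclear DNA was visualised with Hoechst (40 min, 37 C) and total object intensity recorded by fluorescence scanning.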
# HT1080 IDH1KD tx: HT-1080 IDH1 knockdown cell toxicity (counter line); 360,000 tested, 2% active; AID 686971; Potency, µM (highest dose often 46.1 µM), for inactives: at the highest dose activity, negative = toxicity, hits mostly cytotoxic; HT-1080 IDH1 knockdown viability, ATP luminescence, 48 h;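 further: 0% = DMSO wells and -100% = cell-free medium wells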
#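 In this qHTS, HT-1080 cells depleted of IDH1 are exposed for 48 h at 37 °C to compound titrations. Toxicity is scored from CellTiter-Glo luminescence, with DMSO as full viability and medium alone as none.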
# HT1080-NT tox: kills 2HG-producing HT-1080-NT fibrosarcoma cells; HT-1080-NT fibrosarcoma viability, CellTiter-Glo ATP luminescence, 48 h; Potency, µM (doses to about 46.1 µM), without a hit: at the highest dose activity, negative = less viability, hits mostly cytotoxic; 360,000 tested, 1.6% active; AID 686970;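 further: NT is the 2HG producing partner of a matched IDH1 knockdown line; 0% = DMSO-treated cells and -100% = media-only wells without cells; nearly all actives have a fitted effect of over 55% in size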
#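 Toxicity toward the 2HG-producing NT line was scored as %Activity, normalised to DMSO and no-cell wells, from CellTiter-Glo luminescence after 48 hours' treatment.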
# KB-3-1 tox: kills parental KB-3-1 adenocarcinoma cells; KB-3-1 viability, CellTiter-Glo ATP luminescence, 72 h; Potency, µM (highest dose often 46.1 µM), most hits filed as cytotoxic; 400,000 tested, 1.4% active; further: on the % scale 0 is the no-effect control and ±100 the full control effect; nearly all actives have a fitted effect of over 60% in size
#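 KB-3-1 cells, DMEM (no phenol red) + 10% FBS; compound by pin transfer, 72 h, 37 °C. Readout: CellTiter-Glo luminescence after 10 min. Data normalized, curve-fitted.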
# MCF10A rereplic: DNA re-replication induction in MCF 10a cells; MCF 10A DNA re-replication, Hoechst nuclear intensity, 48 h; Potency, µM (titrated, usually from 46.1 µM), for the others: top-dose activity, positive = re-replication, actives largely listed as activators; 350,000 tested, 2.9% active; further: % of control where 0% means no effect; nearly all actives have a fitted effect of over 50% in size
# The depositor's hits bear a star; i = inactive; ? = inconclusive; · = no result shown; [ ] = another dose, or the depositor's remark. The list is not random: actives were taken first. Their share in the collection is about 8%. The call rests on the fitted dose curve; in most records, active means well fitted curve in the direction sought with a large enough effect; inconclusive means small, poorly fitted or top-dose-only effect, or another doubt; inactive means no such curve, though single readings can be large; an effect the other way counts as inactive or inconclusive. Potency means the concentration at half of the fitted maximal effect.
SMILES,KB-V1 cytotox,SW480 rerep,HT1080 IDH1KD tx,HT1080-NT tox,KB-3-1 tox,MCF10A rereplic
Cc1cc(=O)n(C)c(=O)n1CCCCOc1cccc([N+](=O)[O-])c1,i,-3%,-4%,-10%,i,-3%
O=C1OCCN1C(=O)[C@H]1[C@H](c2ccc(F)cc2)C(c2ccc(F)cc2)=NN1c1ccc(Br)cc1,?,?,-25%,-18%,i,?
O=C(c1ccc(Cl)c(Cl)c1)N1CCC(=O)N(C(COCc2cccc(Cl)c2)Cc2ccccc2)CC1 (stereo not given),i,?,?,?,i,23µM*
Cc1ccc(NC(=O)CN2C(=O)CCn3nc(-c4cccn4C)cc32)c(Cl)c1,i,·,·,·,i,·
O=C1c2ccccc2C(=O)N1CCCCN(C(=O)c1cc([N+](=O)[O-])cc([N+](=O)[O-])c1)c1ccc(Cl)cc1,i,8%,11%,14%,i,3%
CCc1noc(C)c1C(=O)OCC(=O)Nc1nc(-c2ccc(F)c(F)c2)cs1,2.9µM*,4%,2%,-13%,i,5%
Cc1ccc2c(c1)C=CC(C#N)N2C(=O)c1ccccc1 (stereo not given),9.2µM*,2.1µM*,1.5µM*,1.6µM*,4.6µM*,?
CCCCn1nc(C(=O)Nc2c(C)n(C)n(-c3ccccc3)c2=O)c2ccccc2c1=O,?,-9%,1%,10%[9.24 µM],i,-4%
COc1ccccc1NC(=O)C(=O)N1N=C(C(C)C)CC1(O)C(F)(F)F (stereo not given),i,2%,?,?,i,8.2µM*
CCOC(=O)c1c(CC(C)C)csc1NC=O,4.6µM*,2%,-11%,-11%,16µM*,?
CC(C)CCOc1cccc(OCC(=O)Nc2ccncc2)c1,2.9µM*,0%,?,?,?,?
CC(C(=O)NC1CCCC1)N(C(=O)c1snc(C(N)=O)c1N)c1ccc2c(c1)OCCO2 (stereo not given),16µM*,3%,-4%,-1%,i,13%
Cc1cc(C)cc(OC(C)C(=O)Nc2c(C(=O)c3ccccc3)oc3ccccc23)c1 (stereo not given),i,·,·,·,i,·
CN(C)c1nc(N)nc(CSc2nc3cc(Cl)ccc3o2)n1,i,4%,23%,6%,i,4%
O=C(NCCn1cc(SCc2cccc(F)c2)c2ccccc21)c1cccc(C(F)(F)F)c1,21µM*,·,·,·,i,·
COc1cccc2c(SCC(=O)N/N=C/c3ccc(O)cc3O)cc(C)nc12,i,7.3µM*,?,?,?,15µM*
Cc1cccc(-n2nnnc2SCC(=O)c2cc(C)n(CC3CCCO3)c2C)c1 (stereo not given),?,-2%,-4%,-18%,i,13%
CCOC(=O)c1c(C)[nH]c(C(=O)OC(C)C(=O)NCc2ccccc2)c1C (stereo not given),?,9%,-1%,-7%,i,9%
O=C(CSC1=Nc2ccccc2N=C(c2ccc(F)cc2)C1)NCc1ccccc1Cl,i,·,·,·,i,·
Cc1ccc(C(=O)NC2CCc3ccccc3C2=O)cc1 (stereo not given),i,1%,1%,21%,i,-6%
Cc1cccc(C)c1NC(=O)CNC(=O)c1ccc(COc2ccccc2)cc1,i,-5%,?,-26%,i,12%
COc1ccc2nc(C)cc(SCC(=O)Nc3c(C)cccc3C)c2c1,?,-4%,11%,2%,i,1%
Cc1cc(C)c2oc(-c3cccc(NC(=O)c4ccc(Br)o4)c3)nc2c1,i,·,·,·,i,·
Cc1ccccc1CN1C(=O)C(O)(c2c[nH]c3ccccc23)c2cc(Cl)ccc21 (stereo not given),i,·,·,·,i,·
CCOc1ccc(NC(=O)CSC2=Nc3ccccc3C3=NC(CC(=O)NCc4cccs4)C(=O)N23)cc1 (stereo not given),i,·,·,·,i,·
COc1ccccc1CCNS(=O)(=O)CCNC(=O)c1ccccc1,16µM*,0%,4%,5%,i,2%
COc1ccccc1CN(C)C(=O)c1cc(-c2cccs2)nc2ccccc12,?,10%,?,?,?,18µM*
